Data on 36 compounds can be found in PubChem BioAssay (Tox21).

Values joined by “and” are separate entries in the source; they are usually repeats but may differ in a detail not shown here. Equal entries are not always repeated. Records with an inconclusive call do not appear. Active and inactive are the calls of the source. Unless noted, calls follow the shape of the dose curve; as a rule, active = well fitted curve in the direction sought with a large enough effect in the repeat runs; inconclusive = weak or mixed curves; inactive = no such curve, though single readings can be large; an effect the other way counts as inactive or inconclusive.
% is scaled to controls: 0 for no effect and ±100 for the full control effect; potency is read from the fitted curve at half-maximal effect.

One assay can be described thus: qHTS assay to identify small molecule antagonists of the progesterone receptor (PR) signaling pathway - cell viability counter screen (AID 1346798). Also: nearly all actives have a fitted effect of over 50% in size. Conditions: PR-UAS-bla HEK293T viability, CellTiter-Glo luminescence, 16 h; series mostly up to 92.4 µM; activity change, negative = cytotoxicity: at the top concentration. In outline: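 ATP content as viability readout: CellTiter-Glo luminescence, 30 min room temperature, in PR-UAS-bla HEK293T cells after 16 hr compound/R5020 treatment at 37C and 5% CO2.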
In general terms: In qHTS, concentration-response curves come from the screen itself.
In the case of `Oc1ccc(-c2ccc(O)cc2)cc1`, the “activity change, negative = cytotoxicity” value was -10.6% (inactive).

Take `CCN(CC)c1ccc(N)cc1`: the Potency was 44.5 µM (active).

For the compound `CNCC[C@H](Oc1cccc2ccccc12)c1cccs1`, the Potency is 23.7 µM (active).

For `CCCCCCCCCCCCCC[n+]1ccccc1`, the Potency is 54.5 µM (active).

For `CCc1ccc(O)c(C(C)(C)C)c1`, the “activity change, negative = cytotoxicity” value was 0.213% (inactive).

For `O=C(O)CCn1c2c(c3ccccc31)C[C@H](NS(=O)(=O)c1ccc(F)cc1)CC2`, the “activity change, negative = cytotoxicity” value is 5.32% [at 42.5 µM] (inactive).

`COC(=O)[C@]1(C)CCC[C@@]2(C)[C@H]1CC=C1C=C(C(C)C)CC[C@@H]12`: the “activity change, negative = cytotoxicity” value was 3% (inactive).

In the case of `CC(=O)Nc1ccc(O)cc1`, the Potency result is “inactive”.

In the case of `CCCCCCCCCCCCOC(=O)c1cc(O)c(O)c(O)c1`, the Potency is 54.2 µM (active).

For the compound `CC=O`, the Potency was 32 µM (active).

`CCN(CC)CCOc1ccc(C(O)(Cc2ccc(Cl)cc2)c2ccc(C)cc2)cc1` (stereo not given): the Potency is 26.6 µM (active).

Consider `CS(C)(=O)=O`, for which the “activity change, negative = cytotoxicity” value is 13% (inactive).

Consider `CCCCCCCC/C=C\CCCCCCCC(=O)OCCOC(=O)CCCCCCC/C=C\CCCCCCCC`, for which the “activity change, negative = cytotoxicity” value is -18.4% (inactive).

With `Cc1cc(Nc2ccc(O)cc2)ccc1N`, the “activity change, negative = cytotoxicity” value is -0.74% (inactive).

For the compound `CSc1ccc2c(c1)N(CCC1CCCCN1C)c1ccccc1S2` (stereo not given), the Potency is 21.6 µM (active) and 23.7 µM (active).

For the compound `CN(Cc1cc(Br)cc(Br)c1N)C1CCCCC1`, the “activity change, negative = cytotoxicity” value is -18.5% [at 42.5 µM] (inactive).

Regarding `Cc1cccc(C)c1NC(=O)CN1CCN(CCCC(c2ccc(F)cc2)c2ccc(F)cc2)CC1`, the Potency is 29.8 µM (active).

In the case of `C=C1C(C)(C)[C@@]2(Cl)C(Cl)[C@]1(Cl)C(Cl)(Cl)C2(Cl)Cl` (stereo not given in full), the Potency is 67.3 µM (active).

The next assay can be described thus: qHTS assay to identify small molecule agonists of the progesterone receptor (PR) signaling pathway - cell viability counter screen (AID 1346799; calls by dose curve; also: nearly all actives have a fitted effect of over 45% in size). Conditions: PR-UAS-bla HEK293T viability, CellTiter-Glo luminescence, 16 h; series mostly up to 92.4 µM; activity change, negative = cytotoxicity: at the top concentration. In outline: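 Cytotoxicity in PR-bla HEK293T cells: 16 h compound, 37C; CellTiter-Glo added post-FRET read; luminescence after 30 min RT.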
`Nc1cc(Cl)c([N+](=O)[O-])cc1O`: the “activity change, negative = cytotoxicity” value was 12.5% (inactive).

`CCC1(c2cnc[nH]2)Cc2ccccc2C1`: the “activity change, negative = cytotoxicity” value was -9.45% [at 42.5 µM] (inactive).

`O=C1C=CC(=O)N1c1ccccc1`: the Potency is 61.1 µM (active).

As to `Clc1ccccc1CN1CCc2sccc2C1`, the “activity change, negative = cytotoxicity” value was -1.17% [at 42.5 µM] (inactive).

For `CCCCOC(=O)C(C)CC` (stereo not given), the “activity change, negative = cytotoxicity” value is 4.16% (inactive).

With `CC(CN(C)C)CN1c2ccccc2CCc2ccccc21` (stereo not given), the Potency was 16.8 µM (active).

On to `C[C@H]1O[C@@H](O[C@H]2[C@@H](O)C[C@H](O[C@H]3[C@@H](O)C[C@H](O[C@H]4CC[C@@]5(C)[C@H](CC[C@@H]6[C@@H]5C[C@@H](O)[C@]5(C)[C@@H](C7=CC(=O)OC7)CC[C@]65O)C4)O[C@@H]3C)O[C@@H]2C)C[C@H](O)[C@@H]1O`, for which the Potency was 122 nM (active) and 191 nM (active).

`Cc1c(-c2ccc(O)cc2)n(Cc2ccc(OCCN3CCCCCC3)cc2)c2ccc(O)cc12`: the Potency was 29.8 µM (active).

Regarding `Oc1ccc(-c2ccc(O)cc2)cc1`, the “activity change, negative = cytotoxicity” value is 4.74% (inactive).

In the case of `CCN(CC)c1ccc(N)cc1`, the Potency was 44.5 µM (active).

As to `O=C(O)CCn1c2c(c3ccccc31)C[C@H](NS(=O)(=O)c1ccc(F)cc1)CC2`, the “activity change, negative = cytotoxicity” value was -9.56% [at 42.5 µM] (inactive).

As to `CCCCCCCCCCCCOC(=O)c1cc(O)c(O)c(O)c1`, the Potency was 60.9 µM (active).

On to `CC=O`, for which the Potency was 45.3 µM (active).

Turning to `CCN(CC)CCOc1ccc(C(O)(Cc2ccc(Cl)cc2)c2ccc(C)cc2)cc1` (stereo not given), the Potency is 23.7 µM (active).

As for `CS(C)(=O)=O`, the “activity change, negative = cytotoxicity” value was -5.61% (inactive).

Consider `CSc1ccc2c(c1)N(CCC1CCCCN1C)c1ccccc1S2` (stereo not given), for which the Potency is 27.2 µM (active) and 21.1 µM (active).

Take `CN(C)CCCN1c2ccccc2Sc2ccc(C(F)(F)F)cc21`: the “activity change, negative = cytotoxicity” value is 0.429% [at 42.5 µM] (inactive).

Another assay in a line: qHTS assay to identify small molecule antagonists of the TGF-beta/Smad signaling pathway - cell viability counter screen (AID 1346824). Also: nearly all actives have a fitted effect of over 50% in size. Conditions: SBE-bla HEK293T viability, CellTiter-Glo luminescence; series mostly up to 76.8 µM; viability change, negative = cytotoxic: at the top concentration. In outline:
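SBE-bla HEK 293T cells, incubated overnight, then compound plus 0.25 ng/mL TGF-beta1 (stock added) for 5 hr at 37 C. Viability was read in the same wells by CellTiter-Glo luminescence after 30 min at room temperature.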
On to `Nc1cc(Cl)c([N+](=O)[O-])cc1O`, for which the “viability change, negative = cytotoxic” value is 2.15% (inactive).

Take `CCC1(c2cnc[nH]2)Cc2ccccc2C1`: the “viability change, negative = cytotoxic” value is -0.703% [at 35.3 µM] (inactive).

In the case of `C1CC(COCC2CO2)CCC1COCC1CO1` (stereo not given), the “viability change, negative = cytotoxic” value was -5.62% (inactive).

For the compound `C=CC(C)C#N` (stereo not given), the “viability change, negative = cytotoxic” value was 0.791% (inactive).

In the case of `CC(C)N=C(N)/N=C(\N)Nc1ccc(Cl)cc1`, the “viability change, negative = cytotoxic” value was -0.465% [at 35.3 µM] (inactive).

Turning to `CCCCOC(=O)C(C)CC` (stereo not given), the “viability change, negative = cytotoxic” value is 3.69% (inactive).

Regarding `CC1CCCCN1CCCOC(=O)c1ccc(OC2CCCCC2)cc1` (stereo not given), the “viability change, negative = cytotoxic” value is -23% [at 35.3 µM] (inactive).

Take `CCC(C)c1cc([N+](=O)[O-])cc([N+](=O)[O-])c1OC(=O)OC(C)C` (stereo not given): the “viability change, negative = cytotoxic” value is -19.3% (inactive).

Consider `COc1cccc(CCc2ccccc2OCC(CN(C)C)OC(=O)CCC(=O)O)c1` (stereo not given), for which the “viability change, negative = cytotoxic” value was 3.84% [at 35.3 µM] (inactive).

For the compound `O=C1c2c(O)ccc([N+](=O)[O-])c2C(=O)c2c([N+](=O)[O-])ccc(O)c21`, the Potency is 48.5 µM (active).

As to `CC(CN(C)C)CN1c2ccccc2CCc2ccccc21` (stereo not given), the “viability change, negative = cytotoxic” value is -0.822% [at 35.3 µM] (inactive).

For `C=C(c1ccc(C(=O)O)cc1)c1cc2c(cc1C)C(C)(C)CCC2(C)C`, the “viability change, negative = cytotoxic” value is -3.02% [at 35.3 µM] (inactive).

For the compound `C=CC(=C)CCC=C(C)C`, the “viability change, negative = cytotoxic” value was 3.54% (inactive).

As to `CNCC[C@H](Oc1cccc2ccccc12)c1cccs1`, the “viability change, negative = cytotoxic” value is -14.2% [at 35.3 µM] (inactive).

Turning to `CCCCCCCCCCCCCC[n+]1ccccc1`, the Potency was 54.9 µM (active).

In the case of `CCc1ccc(O)c(C(C)(C)C)c1`, the “viability change, negative = cytotoxic” value is 7.02% (inactive).

With `COC(=O)[C@]1(C)CCC[C@@]2(C)[C@H]1CC=C1C=C(C(C)C)CC[C@@H]12`, the “viability change, negative = cytotoxic” value was -23.1% (inactive).

`CC=O`: the Potency is 25.7 µM (active).

On to `CS(C)(=O)=O`, for which the “viability change, negative = cytotoxic” value is 20.9% (inactive).

For `CCCCCCCC/C=C\CCCCCCCC(=O)OCCOC(=O)CCCCCCC/C=C\CCCCCCCC`, the “viability change, negative = cytotoxic” value was 18.7% (inactive).

`Cc1cc(Nc2ccc(O)cc2)ccc1N`: the “viability change, negative = cytotoxic” value is 4.09% (inactive).

As for `CN(Cc1cc(Br)cc(Br)c1N)C1CCCCC1`, the “viability change, negative = cytotoxic” value is -27.6% [at 35.3 µM] (inactive).

As to `CN(C)CCCN1c2ccccc2Sc2ccc(C(F)(F)F)cc21`, the “viability change, negative = cytotoxic” value is -17.7% [at 35.3 µM] (inactive).

On to `Cc1cccc(C)c1NC(=O)CN1CCN(CCCC(c2ccc(F)cc2)c2ccc(F)cc2)CC1`, for which the “viability change, negative = cytotoxic” value is -26.1% [at 35.3 µM] (inactive).

Regarding `C=C1C(C)(C)[C@@]2(Cl)C(Cl)[C@]1(Cl)C(Cl)(Cl)C2(Cl)Cl` (stereo not given in full), the “viability change, negative = cytotoxic” value is -15.7% (inactive).
